Screening data as filed in PubChem BioAssay.
Hits are enriched below; roughly 3.3% of the tested compounds scored in any of these assays.
rCAG binder: molecules binding r(CAG) RNA repeats; r(CAG) RNA repeat, TO-PRO-1 dye displacement fluorescence; inhibition, % at 3 µM; 370,000 tested, 1.3% active; AID 651821;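 active = inhibition above the plate cutoff, the mean of all test compounds on that plate plus 3 SD, cut at about 35% in these data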;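 also: 0% = DMSO alone and 100% = 100 µM mitoxantrone as full dye displacement; higher means more dye released from RNA so lower well fluorescence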
TLR4 MyD88 comp: inhibitors of human TLR4-MyD88 binding. inhibition, % at 8.4 µM. 200,000 tested, 0.18% active. AID 861. HeLa CL3-4 TLR4/MyD88 BLA complementation, FRET ratio; in the data active = inhibition above about 25%;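 also: 0% = vehicle and 100% = reference inhibitor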
TLR9-MyD88 inh: inhibitors of human TLR9-MyD88 binding; CHO BLA complementation TLR9-MyD88, CCF4 FRET ratio; AID 504734; 340,000 tested, 0.21% active; inhibition, % at 4.98 µM; Q9NR96+Q99836;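 active = inhibition above the mean over all tested compounds plus 3 SD, cut at about 21% in these data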;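 also: 0% = DMSO only wells and 100% = clavulanate BLA inhibitor control wells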
PRMT1 FP inh: PRMT1 (human) inhibition, primary screen. recombinant PRMT1, activity-based probe fluorescence polarization. inhibition, % at 2.79 µM. 370,000 tested, 1.3% active;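 active = inhibition above about 21% made by adding two undisclosed values, limit read from the data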
ABHD5-PLIN5 inh: ABHD5-PLIN5 protein interaction inhibition | Q00G26+Q8WTS1 | Split G. princeps luciferase complementation, luminescence, 4 h | inhibition, % at 4 µM | 360,000 tested, 0.78% active;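 active = inhibition above the mean inhibition across every tested compound plus 3 SD, cut at about 22% in these data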;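 also: 0% = DMSO only wells and the 100% control is not disclosed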
NOD2 RIPK2 PPI: blocks binding of human NOD2 to RIPK2; O43353; CHO BLA complementation NOD2-RIPK2, CCF4 ratio; inhibition, % at 4.98 µM; 360,000 tested, 0.38% active; AID 624267; in the data active = inhibition above about 21%;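 also: 0% = vehicle only and 100% = reference blocker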
ABHD5 PLIN5 conf: confirmation of human ABHD5-PLIN5 interaction inhibitors; shares compounds with ABHD5-PLIN5 inh; biochemical ABHD5-PLIN5 interaction, luminescence; inhibition, % at 4 µM; 2,200 tested, 67% active; AID 651612; in the data active = inhibition above about 23%;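 also: 0% = DMSO vehicle wells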
HNF4 split-luc: active in HNF4 split-luciferase counter-screen for ABHD5-PLIN5 inhibitors | shares compounds with ABHD5-PLIN5 inh | HNF4 dimerization, luminescence, biochemical | inhibition, % at 4 µM | 2,200 tested, 77% active | AID 651674;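 active = mean inhibition across replicate wells exceeding the computed hit threshold, cut at about 13% in these data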;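 also: light from luciferase halves that rejoin when HNF4 fusion proteins dimerize; 0% = DMSO only wells and the 100% control is not given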
NOD2 RIPK2 conf: NOD2-RIPK2 interaction inhibition confirmed | inhibition, % at 4.98 µM | 1,200 tested, 70% active | CHO cells, NOD2-RIPK2 BLA complementation, CCF4 FRET | AID 624370 | shares compounds with NOD2 RIPK2 PPI;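 active = mean inhibition across replicates above a set limit taken from the earlier primary screen, cut at about 21% in these data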;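 also: 0% = DMSO-only wells and the high end = clavulanate BLA-blocked wells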
NOD2 BLA counter: counter-screen for NOD2-RIPK2 interaction inhibitors: BLA reporter; shares compounds with NOD2 RIPK2 PPI; CHO BLA reporter, CCF4 FRET ratio, counterscreen; inhibition, % at 4.98 µM; 1,200 tested, 57% active; AID 624371;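 active = mean inhibition above the low-control mean inhibition plus three low-control SD, cut at about 11% in these data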;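 also: 0% = DMSO only wells and 100% = clavulanate high control wells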
rCAG binder conf: r(CAG) RNA repeat binding, confirmation. 4,300 tested, 70% active. inhibition, % at 3 µM. AID 652065. TO-PRO-1 dye displacement fluorescence. shares compounds with rCAG binder;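 active = inhibition above a per-plate cutoff, the mean inhibition of sample wells plus 3 SD, cut at about 35% in these data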;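 also: loss of TO-PRO-1 fluorescence as compound displaces dye from 1x1 AA loop RNA; 0% = DMSO only wells and 100% = 100 µM mitoxantrone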
DNA CAG counter: counter-screen for rCAG RNA binders: DNA CAG dye complex inhibitors; shares compounds with rCAG binder; d(CAG) DNA oligo TO-PRO-1 dye displacement, fluorescence; inhibition, % at 3 µM; 4,300 tested, 94% active; AID 652068;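 active = inhibition above its plate's cutoff, the mean test-well inhibition plus 3 SD, cut at about 4.8% in these data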;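 also: 0% = DNA dye mix with DMSO and 100% = 100 µM mitoxantrone; hits displace the dye from DNA and so lower well fluorescence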
PRMT1 inh conf: PRMT1 (human) inhibition, FP confirmation; inhibition, % at 2.79 µM; recombinant His-PRMT1, activity-based probe fluorescence polarization; AID 687036; 3,300 tested, 42% active; shares compounds with PRMT1 FP inh;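 active = mean inhibition across replicates above the hit cutoff derived for the earlier primary screen, cut at about 22% in these data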
The depositor's hits bear a star; nt = not tested or not shown.

SMILES | rCAG binder | TLR4 MyD88 comp | TLR9-MyD88 inh | PRMT1 FP inh | ABHD5-PLIN5 inh | NOD2 RIPK2 PPI | ABHD5 PLIN5 conf | HNF4 split-luc | PRMT1 inh conf | others
CCOc1cc(/C=C(/C#N)C(=O)Nc2ccc(OC)cc2)ccc1OCc1ccc(C(=O)O)cc1 | -3 | nt | -2 | 1 | 5 | 1 | nt | nt | nt
CCOC(=O)C1=C[C@@H](C2CCCCC2)N(S(=O)(=O)c2ccc([N+](=O)[O-])cc2)[C@H]1c1ccccc1 | 9 | nt | nt | 4 | 2 | -6 | nt | nt | nt
Cc1ccc(-c2cc(C(=O)O)c3cc(Br)ccc3n2)o1 | 28 | 3 | 5 | 77* | 27* | -2 | 79* | 88* | 81*
CCCCn1c(N)c(N(CCOC)C(=O)c2ccc(COc3ccccc3)o2)c(=O)[nH]c1=O | -6 | nt | -1 | 6 | 4 | -15 | nt | nt | nt
CNc1ccccc(C(=O)/C=C/c2ccccc2OC)c1=O | 26 | 10 | -4 | 35* | 32* | 1 | 69* | 48* | 39*
CCOC(=O)C1=CC[C@@H](c2ccccc2)N(S(=O)(=O)c2ccc(C)cc2)[C@H]1C#N | 3 | nt | nt | 27* | 58* | 44* | 30* | 65* | 22* | NOD2 RIPK2 conf=16;NOD2 BLA counter=-2
Cc1ccc(C(=O)Nc2nc(-c3ccco3)c(-c3ccco3)s2)o1 | 73* | nt | -6 | 38* | 28* | -5 | 17 | 17* | 29* | rCAG binder conf=18;DNA CAG counter=8.1*
Fc1cccc(Cn2ccc3ccc(-c4ccc5ccn(Cc6ccccc6)c5c4)cc32)c1 | 17 | nt | nt | 1 | nt | nt | nt | nt | nt
CCOC(=O)CC(S(=O)(=O)c1ccccc1)S(=O)(=O)c1ccccc1 | 0 | nt | 2 | 79* | 52* | 52* | 38* | 89* | 58* | NOD2 RIPK2 conf=14;NOD2 BLA counter=10
Brc1ccc2nc(-c3ccco3)c(Cc3ccsc3)n2c1 | 21 | nt | nt | 36* | 75* | 3 | 49* | 91* | 34*
Cc1ccc(-c2cc(C(=O)NCc3ccco3)c3ccccc3n2)o1 | 18 | -4 | 0 | 48* | 44* | -13 | 16 | 30* | 9
COC(=O)C(CC(=O)c1ccc(Br)cc1)n1nc(C)cc1C (centres undefined) | -3 | nt | -8 | 77* | 37* | -1 | 11 | 52* | 7
CC(=O)Nc1nc(-c2ccc([N+](=O)[O-])cc2)cs1 | 5 | -15 | 9 | 6 | 2 | 0 | nt | nt | nt
COC(=O)C1=C(O)/C(=C\c2ccc(OCC(=O)Nc3ccccc3)cc2)N=C1C | 1 | nt | -2 | 2 | -1 | 0 | nt | nt | nt
O=C(COC(=O)CC1CCCC1)Nc1ccc(Cl)cc1 | -3 | nt | 5 | -3 | 3 | -3 | nt | nt | nt
O=C(N=Nc1c(O)[nH]c2ccc(F)cc12)c1ccc(NS(=O)(=O)c2cccs2)cc1 | 5 | nt | -8 | 5 | -1 | 2 | nt | nt | nt
C[C@H](CO)N1C[C@H](C)[C@@H](CN(C)Cc2ccc(Cl)c(Cl)c2)Oc2c(NS(=O)(=O)c3cccs3)cccc2C1=O | 5 | nt | -6 | -3 | 8 | 0 | nt | nt | nt
CC(C)(C)NC(=O)C(c1ccnc2ccccc12)n1c(=O)c(-c2ccco2)nc2ccccc21 (centres undefined) | 36* | nt | nt | 11 | 58* | -7 | 42* | 7 | nt | rCAG binder conf=19;DNA CAG counter=15*
CCn1cc(CN2CCC(n3nccc3NC(=O)CCOc3ccccc3)CC2)c(C)n1 | -3 | nt | 13 | -1 | 6 | 0 | nt | nt | nt
CC(=O)NS(=O)(=O)c1ccc(NC(=O)/C=C/c2ccc(C)o2)cc1 | 6 | -1 | 4 | 27* | 28* | -1 | 50* | 62* | 77*
COCCC(=O)NC1CCCc2c1cnn2-c1cccc(C)c1C (centres undefined) | -5 | nt | -4 | 2 | -4 | -4 | nt | nt | nt
Cc1cc(C(=O)NCc2ccco2)c2ccccc2n1 | 0 | -10 | 4 | 3 | 7 | -1 | nt | nt | nt
CCN(CCO)Cc1csc2ccc(C(C)(C)C)cc12 | -6 | -2 | 3 | 0 | 1 | -4 | nt | nt | nt
COC(=O)COc1ccc(C2Nc3c(Cl)ccc(C(=O)O)c3C3C=CCC32)cc1 (centres undefined) | 76* | 15 | 0 | 69* | 23* | 6 | 15 | 28* | 29* | rCAG binder conf=49*;DNA CAG counter=17*
N#C/C(=C\c1ccc(N2CCOCC2)o1)c1nc2ccccc2[nH]1 | -46 | 1 | 9 | 58* | 24* | 3 | 29* | 51* | -57
SMILES | rCAG binder | TLR4 MyD88 comp | TLR9-MyD88 inh | PRMT1 FP inh | ABHD5-PLIN5 inh | NOD2 RIPK2 PPI | ABHD5 PLIN5 conf | HNF4 split-luc | PRMT1 inh conf | others
O=S(=O)(c1ccc(F)cc1)N1CN(Cc2ccco2)c2nc3ccccc3nc21 | 0 | -10 | -13 | 26* | 24* | 2 | 28* | 23* | 3
O=C(CCl)Nc1ccc(C(=O)NCC2COc3ccccc3O2)cc1 (centres undefined) | 4 | nt | nt | -6 | nt | nt | nt | nt | nt
CC(=O)Nc1cc[n+](CC(=O)c2cccc([N+](=O)[O-])c2)cc1 | 7 | nt | 4 | -4 | 5 | 4 | nt | nt | nt
Cc1ccc(/C=C/C(=O)Nc2ccc(S(N)(=O)=O)cc2)o1 | 17 | 10 | -2 | 76* | 36* | -5 | 64* | 81* | 81*
CN(C)CCC(=O)C(Cc1ccccc1)c1ccccc1 (centres undefined) | 35* | nt | 3 | 42* | 29* | 35* | 60* | 93* | 32* | NOD2 RIPK2 conf=28*;NOD2 BLA counter=2;rCAG binder conf=-1;DNA CAG counter=-1
COc1ccc(S[C@]2(C(=O)N3CCOCC3)CC(=O)N(C(=O)/C=C/c3ccccc3)[C@@H]2c2ccc(OC)cc2)cc1 | 10 | nt | nt | 11 | nt | nt | nt | nt | nt
CC(C)c1ccc(/C=N/n2c(-c3ccccc3)n[nH]c2=S)cc1 | 39* | nt | 2 | 51* | -9 | 9 | nt | nt | 21* | rCAG binder conf=46*;DNA CAG counter=13*
CC(=O)N1CCN(c2nc(-c3ccco3)c3c(c2C#N)CC(C)(C)SC3)CC1 | 17 | -15 | -8 | 46* | 35* | 3 | 21 | 18* | 5
COc1cc(CNCCO)cc(Cl)c1OCc1ccccc1Cl | -2 | -3 | -9 | 6 | 9 | -1 | nt | nt | nt
